Consider 35 molecules from PubChem BioAssay (NCATS).

The nature of assay [1]: Confirmation and Secondary Assay for Modulators of Hemoglobin Beta Chain Splicing at IVS2 705 locus (AID 930).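 Also: HeLa cells stably expressing the EGFP-705 splicing reporter; GFP fluorescence per well restored by corrected splicing of the IVS2-705 intron in EGFP; series mostly up to about 46 µM; % of control where 0% means no effect.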 Summed up:
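Read-out: total peak GFP fluorescence per well (488 nm excitation, 500-520 nm emission) by laser-scanning cytometry. Cells: HeLa EGFP-705 splicing reporter, 2 days compound exposure in Optimem/2% FCS.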

Assay [2] deals with DNA dC->dU-editing enzyme APOBEC-3G (Homo sapiens) (UniProt Q9HC16). The experiment in a line: qHTS for inhibitors of Vif-A3G interactions: Validation (AID 588379). Also: 0% is about no effect. The gist of the method:
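HeLa cells stably expressing Vif and A3G-eYFP, 700 cells/well, incubated overnight at 37 deg C, then exposed to compound overnight at 37 deg C. Inhibition of Vif-mediated degradation read as increased yellow fluorescence (Ex 488/Em 500-530) by laser-scanning cytometry.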

Assay [3] addresses Cytochrome P450 2D6 (Homo sapiens) (UniProt P10635). The experiment in a line: qHTS Assay for Inhibitors and Substrates of Cytochrome P450 2D6 (AID 891). Also: potency is read from the fitted curve at half-maximal effect; nearly all actives have a fitted effect of over 60% in size. Summed up:
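Human CYP2D6 (5 nM) with 30 uM Luciferin-ME EGE (at Km) in 100 mM KPO4, compound preincubated 10 min, then NADPH regeneration system for 60 min at room temperature. Luciferin read by luminescence; normalized to 1.43 uM quinidine.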

Assay [4] addresses Dual specificity protein kinase CLK4 (Homo sapiens) (UniProt Q9HAZ1). In words: qHTS Assay for Inhibitors of CDC-like Kinase 4 (Kinase-Glo Assay) (AID 1770). Also: nearly all actives have a fitted effect of over 65% in size. Also: potency is read from the fitted curve at half-maximal effect. The gist of the method: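 Inhibition was judged from remaining ATP, measured by Ultra-Glo luciferase bioluminescence after Clk4 (25 nM) had acted on RS peptide at 1 uM ATP for 4.5 hours, room temperature.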
For assay [5] the target is unchanged. In words: qHTS Assay for Inhibitors of CDC-like Kinase 4 (ADP-Glo Assay) (AID 1771). Also: nearly all actives have a fitted effect of over 70% in size. Also: potency is read from the fitted curve at half-maximal effect. As to activity change, negative = inhibition: % is scaled to controls: 0 for no effect and ±100 for the full control effect. The gist of the method:
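Clk4 (25 nM) was incubated 1 hr at room temperature with 100 uM RS repeat peptide and 1 uM ATP in buffer with 2 mM MgCl2, 0.5 mM EGTA, 2.5 mM DTT. ADP formed was quantified by ADP-Glo luminescence.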

For assay [6], the target named is Cytochrome P450 2C9 (Homo sapiens) (UniProt P11712). In words: qHTS Assay for Inhibitors and Substrates of Cytochrome P450 2C9 (AID 883). Also: nearly all actives have a fitted effect of over 60% in size. Also: potency is read from the fitted curve at half-maximal effect. As to activity change, negative = inhibition: % is scaled to controls: 0 for no effect and ±100 for the full control effect. Summed up:
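10nM CYP2C9 + 100uM Luciferin-H (=KM), 25mM KPO4; cpd 10 min 37C; NADPH regen, 60 min 37C; stop/detect with P450 Glo-Buffer 20 min; luminescence. Norm. to 57uM sulphaphenazole as full inhibition.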

The nature of assay [7]: qHTS Assay for Identification of Small Molecule Agonists for Hypoxia Response Element Signaling Pathway (AID 914; active = well fitted activation curve with a large enough effect in the signal ratio, with a control signal flat, not every such curve was filed as active; the % refers to the signal ratio; also: potency is read from the fitted curve at half-maximal effect; as to activation: % of control where 0% means no effect). The following applies: ME-180 (cervical carcinoma) HRE-bla reporter, beta-lactamase ratio, CoCl2, 17 h; activation: hits give high values. The gist of the method:
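HRE-bla ME-180 cells, overnight plating in Opti-MEM with 0.5% dialyzed FBS; cpd titration + EC50 CoCl2, 17 h, 37 degrees Celsius; CCF4 2.5 h RT; 460/530 nm ratio; AC50.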

For assay [8], the target named is Cytochrome P450 2C19 (Homo sapiens) (UniProt P33261). In words: qHTS Assay for Inhibitors and Substrates of Cytochrome P450 2C19 (AID 899). Also: nearly all actives have a fitted effect of over 60% in size. Also: potency is read from the fitted curve at half-maximal effect. Summed up:
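Luminescent read-out of luciferin formed from Luciferin-H EGE (10uM, equal to KM). Enzyme 5nM in 50mM KPO4; compound added, 10 min at 37C, then NADPH regenerating system for 60 min at 37C. Full inhibition defined by 57uM ketoconazole.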

Assay [9] addresses Rap guanine nucleotide exchange factor 3 (Homo sapiens) (UniProt O95398). The experiment in a line: Counterscreen qHTS for antagonist of cAMP-regulated guanine nucleotide exchange factor 3 (EPAC1) (AID 1645888).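 Also: fluorescence loss as bound BODIPY-GDP is released from Rap1B; % of control where 0% means no effect.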 The gist of the method:
(§1)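 Rap1B–BODIPY-GDP (250 nM) with 50 uM GDP; compounds pin-transferred to 9.74 nM–152 uM final (activator) or from 7.32 nM upwards (inhibitor). Fluorescence Ex/Em 480/540 nm read at 5 and 30 min, then after adding cAMP or buffer, at room temperature.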

Assay [10] shares this target. The experiment in a line: Counterscreen qHTS for agonist of cAMP-regulated guanine nucleotide exchange factor 3 (EPAC1) (AID 1645889). Also: % of control where 0% means no effect; nearly all actives have a fitted effect of over 40% in size. The gist of the method:
as §1

Values without a mark were called inactive. Results filed as inconclusive are left out. The source made the active and inactive calls. Unless noted, calls follow the shape of the dose curve; as a rule, active = well fitted curve in the direction sought with a large enough effect; inconclusive = small, poorly fitted or top-dose-only effect, or another doubt; inactive = no such curve, though single readings can be large; an effect the other way counts as inactive or inconclusive.

Cytochrome P450 2C9 (Homo sapiens), sequence (P11712 whole entry, looked up): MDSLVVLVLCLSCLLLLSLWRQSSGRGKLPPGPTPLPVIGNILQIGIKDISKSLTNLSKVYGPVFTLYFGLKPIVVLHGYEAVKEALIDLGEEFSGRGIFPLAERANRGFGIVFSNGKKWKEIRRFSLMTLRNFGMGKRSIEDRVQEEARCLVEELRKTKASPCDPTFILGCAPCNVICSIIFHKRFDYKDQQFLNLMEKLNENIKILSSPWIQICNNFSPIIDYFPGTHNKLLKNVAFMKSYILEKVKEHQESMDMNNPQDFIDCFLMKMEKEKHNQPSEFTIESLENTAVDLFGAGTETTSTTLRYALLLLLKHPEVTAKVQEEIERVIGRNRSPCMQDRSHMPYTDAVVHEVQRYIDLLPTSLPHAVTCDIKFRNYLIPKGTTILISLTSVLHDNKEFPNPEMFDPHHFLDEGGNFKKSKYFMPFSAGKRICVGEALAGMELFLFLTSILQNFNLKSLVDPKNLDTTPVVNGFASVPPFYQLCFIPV
Cytochrome P450 2C19 (Homo sapiens), sequence (P33261 whole entry, looked up): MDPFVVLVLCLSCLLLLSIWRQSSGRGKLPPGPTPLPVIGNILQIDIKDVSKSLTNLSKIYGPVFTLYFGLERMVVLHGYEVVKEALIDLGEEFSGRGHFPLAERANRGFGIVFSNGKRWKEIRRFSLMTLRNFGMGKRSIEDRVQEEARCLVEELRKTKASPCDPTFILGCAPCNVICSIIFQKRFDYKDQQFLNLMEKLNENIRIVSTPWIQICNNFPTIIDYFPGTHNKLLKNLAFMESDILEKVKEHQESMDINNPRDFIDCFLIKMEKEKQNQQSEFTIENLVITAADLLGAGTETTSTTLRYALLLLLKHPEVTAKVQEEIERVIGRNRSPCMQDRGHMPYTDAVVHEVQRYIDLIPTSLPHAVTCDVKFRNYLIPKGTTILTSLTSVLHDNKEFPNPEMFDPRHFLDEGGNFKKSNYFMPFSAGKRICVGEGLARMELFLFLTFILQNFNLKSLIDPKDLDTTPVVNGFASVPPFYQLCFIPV
Cytochrome P450 2D6 (Homo sapiens), sequence (P10635 whole entry, looked up): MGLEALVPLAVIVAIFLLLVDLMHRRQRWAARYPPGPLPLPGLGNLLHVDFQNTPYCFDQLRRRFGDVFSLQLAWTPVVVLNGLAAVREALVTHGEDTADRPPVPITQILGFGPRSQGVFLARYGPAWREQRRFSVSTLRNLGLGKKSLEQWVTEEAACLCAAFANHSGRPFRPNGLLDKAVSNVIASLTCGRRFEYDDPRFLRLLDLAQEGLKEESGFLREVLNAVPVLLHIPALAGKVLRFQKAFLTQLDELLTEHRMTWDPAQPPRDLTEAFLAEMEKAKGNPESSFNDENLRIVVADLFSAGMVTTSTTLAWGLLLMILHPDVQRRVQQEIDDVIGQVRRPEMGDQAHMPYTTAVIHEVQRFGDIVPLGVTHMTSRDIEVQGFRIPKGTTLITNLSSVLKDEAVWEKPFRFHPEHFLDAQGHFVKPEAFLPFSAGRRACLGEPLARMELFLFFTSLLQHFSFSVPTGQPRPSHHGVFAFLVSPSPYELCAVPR
DNA dC->dU-editing enzyme APOBEC-3G (Homo sapiens), sequence (Q9HC16 whole entry, looked up): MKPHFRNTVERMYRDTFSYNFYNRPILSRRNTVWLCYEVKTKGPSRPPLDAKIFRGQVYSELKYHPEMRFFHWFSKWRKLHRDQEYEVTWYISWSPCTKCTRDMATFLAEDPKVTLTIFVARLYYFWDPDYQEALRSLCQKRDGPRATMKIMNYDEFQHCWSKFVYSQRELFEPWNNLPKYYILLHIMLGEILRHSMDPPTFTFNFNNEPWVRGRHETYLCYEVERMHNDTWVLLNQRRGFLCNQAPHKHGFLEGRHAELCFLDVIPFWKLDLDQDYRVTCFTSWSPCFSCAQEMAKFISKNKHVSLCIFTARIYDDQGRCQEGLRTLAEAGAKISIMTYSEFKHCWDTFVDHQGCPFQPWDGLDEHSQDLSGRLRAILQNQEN
Dual specificity protein kinase CLK4 (Homo sapiens), sequence (Q9HAZ1 whole entry, looked up): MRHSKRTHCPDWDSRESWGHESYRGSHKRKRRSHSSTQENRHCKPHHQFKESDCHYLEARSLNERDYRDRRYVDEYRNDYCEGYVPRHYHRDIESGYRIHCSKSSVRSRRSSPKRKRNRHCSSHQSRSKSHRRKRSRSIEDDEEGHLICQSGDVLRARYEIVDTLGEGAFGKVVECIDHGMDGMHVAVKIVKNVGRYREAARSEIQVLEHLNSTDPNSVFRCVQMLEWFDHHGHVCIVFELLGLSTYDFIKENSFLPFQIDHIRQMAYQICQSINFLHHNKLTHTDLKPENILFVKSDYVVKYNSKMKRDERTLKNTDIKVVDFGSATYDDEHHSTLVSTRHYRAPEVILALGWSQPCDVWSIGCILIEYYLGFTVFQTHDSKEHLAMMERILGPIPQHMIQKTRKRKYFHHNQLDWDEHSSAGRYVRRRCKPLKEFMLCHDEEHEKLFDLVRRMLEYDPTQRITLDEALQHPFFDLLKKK
Rap guanine nucleotide exchange factor 3 (Homo sapiens), sequence (O95398 whole entry, looked up): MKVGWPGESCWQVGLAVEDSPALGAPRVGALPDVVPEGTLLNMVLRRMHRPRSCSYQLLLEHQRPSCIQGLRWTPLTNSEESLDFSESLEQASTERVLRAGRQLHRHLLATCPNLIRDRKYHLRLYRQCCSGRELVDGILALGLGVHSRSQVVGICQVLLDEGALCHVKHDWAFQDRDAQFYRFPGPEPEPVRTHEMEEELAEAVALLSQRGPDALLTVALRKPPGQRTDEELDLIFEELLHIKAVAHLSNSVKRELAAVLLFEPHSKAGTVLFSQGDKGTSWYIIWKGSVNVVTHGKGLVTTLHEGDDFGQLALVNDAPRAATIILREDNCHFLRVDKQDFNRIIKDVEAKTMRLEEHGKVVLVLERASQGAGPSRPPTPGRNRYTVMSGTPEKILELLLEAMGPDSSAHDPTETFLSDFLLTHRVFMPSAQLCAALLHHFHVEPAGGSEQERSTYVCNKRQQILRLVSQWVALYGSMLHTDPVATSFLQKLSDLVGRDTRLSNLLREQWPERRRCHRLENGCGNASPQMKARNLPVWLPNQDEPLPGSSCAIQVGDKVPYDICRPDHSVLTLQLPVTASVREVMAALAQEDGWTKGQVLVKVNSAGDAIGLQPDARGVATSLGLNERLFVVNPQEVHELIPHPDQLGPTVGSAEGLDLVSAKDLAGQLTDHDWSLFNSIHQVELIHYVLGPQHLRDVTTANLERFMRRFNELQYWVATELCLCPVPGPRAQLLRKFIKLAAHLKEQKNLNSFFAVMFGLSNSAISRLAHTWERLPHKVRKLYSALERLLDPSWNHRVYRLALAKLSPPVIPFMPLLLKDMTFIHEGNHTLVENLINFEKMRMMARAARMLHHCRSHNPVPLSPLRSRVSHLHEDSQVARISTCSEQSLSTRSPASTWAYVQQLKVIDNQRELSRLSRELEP

`COc1cccc(-c2ccc3ncnc(NCc4ccccc4OC)c3c2)c1`: the result in assay [1] was inactive.

For the molecule `CS(=O)(=O)c1ccc(Cn2c3c(c4cc(F)cc(F)c42)CCC[C@H]3CC(=O)O)cc1`, the molecule was classed as inactive in assay [2].

`Cc1ccccc1-c1nc(N(C)Cc2ccco2)c2ccccc2n1`: the figures for the Potency in assay [3], in assay [4] and in assay [5] were 3.16 µM (active), 20 µM (active) and 28.2 µM (active), respectively.

As to `COc1cccc(Nc2ncc3nc(-c4cn(C)c5ccccc45)c(=O)n(C[C@H]4CCCO4)c3n2)c1`, the Potency result in [6], in [4] and in [5] was “inactive” each time.

Regarding `COCCNc1nc(-c2ccccc2C)nc2ccccc12`, the molecule was called inactive in assay [1].

Take `COc1ccc(CNc2cc(-c3ccccc3C)ncn2)c(OC)c1`: in [7], the activation was 2.85%. Moreover, the Potency result in assay [4] was “inactive”.

On to `COCC(=O)N1CCC2(CCN(Cc3ccc(C#N)cc3)CC2)CC1`, for which the activation in assay [7] was 4.64%.

Regarding `COc1ccccc1-c1ccc2ncnc(N(C)Cc3ccco3)c2c1`, the Potency in [4] was 8.91 µM (active); in assay [5], 14.1 µM (active).

For the molecule `COc1cccc(Nc2ncc3ncc(=O)n(Cc4cccs4)c3n2)c1`, the Potency in assay [4] is 0.708 µM (active); in assay [5] it was 0.794 µM (active).

With `CN(C)c1ncc2nc(-c3cc(F)cc(F)c3)c(=O)n(Cc3cccs3)c2n1`, the Potency entry in assay [8] was “inactive”. The Potency in assay [7] is 0.126 µM (active).

Consider `c1csc(CNc2ccnc(-c3ccc4c(c3)OCO4)n2)c1`, for which the Potency in [3] is 0.501 µM (active); in assay [8], 5.01 µM (active); in [5], 22.4 µM (active).

With `O=c1c(-c2cccs2)nc2cnc(N3CCOCC3)nc2n1CCc1ccccc1`, the Potency result in [4] and in assay [5] was “inactive” in each case.

Take `CN(C)c1ncc2nc(CCc3ccccc3)c(=O)n(Cc3ccc(F)cc3)c2n1`: the Potency in assay [8] was 0.794 µM (active).

Turning to `COc1cccc(-c2cc(NCc3ccc(OC)cc3OC)ncn2)c1`, the activation in [7] was 1.95%. Besides, the Potency in assay [4] was 31.6 µM (active).

`Cn1cccc1C(=O)N1CCC2(CCCN(c3cccc(-c4ccccc4)c3)C2)CC1`: the Potency in assay [6] is 3.98 µM (active).

Take `COC(=O)C1=C(C)NC(C)=C(C(=O)OCCSc2ccccc2)[C@@H]1C`: the Potency in assay [6] was 3.16 µM (active); in [8] it was 0.199 µM (active). Also, the result in assay [2] was inactive.

Consider `Cn1cccc1C(=O)N1CCC2(CC1)CN(c1cccc(-c3ccccc3)c1)C2`, for which the Potency entry in assay [6] is “inactive”.

For the molecule `O=c1c(-c2ccc(F)c(F)c2)nc2cncnc2n1Cc1ccccc1Cl`, the Potency is 5.01 µM (active) in assay [6] and 6.31 µM (active) in assay [8].

Regarding `CCCCCc1c2c(cc(O)c1C(=O)O)OC(=O)c1cc(C(=O)CCCC)c(OC)cc1O2`, the molecule was called inactive in assay [9] and in assay [10].

For `COc1ccc(CNc2nc(-c3ccc4c(c3)OCO4)nc3ccccc23)c(OC)c1`, the Potency in assay [8] is 7.94 µM (active). Further, the Potency result in [4] and in assay [5] was “inactive” throughout.

Turning to `c1ccc(CNc2ccnc(-c3ccc4c(c3)OCO4)n2)cc1`, the Potency is 1.58 µM (active) in assay [3] and 2 µM (active) in [8]. Also, the molecule was classed as inactive in assay [1].

Take `N#C/C(=C\c1ccc(O)c(O)c1)C(=O)OCCc1cccs1`: the Potency in assay [8] is 6.31 µM (active). The call in assay [2] was inactive.

With `O=c1c(-c2cc(F)cc(F)c2)nc2cnc(N3CCOCC3)nc2n1-c1ccccc1`, the Potency in assay [7] is 2.51 µM (active).

For `Cn1cc(-c2nc3cnc(N4CCOCC4)nc3n(CCC#N)c2=O)c2ccccc21`, the Potency entry in assay [4] and in assay [5] was “inactive” in each case.

For the molecule `CN(C)c1ncc2nc(-c3cccs3)c(=O)n(C3CC3)c2n1`, in [7], the Potency was 3.98 µM (active).

As to `COc1ccccc1CNc1nc(-c2cccc(C#N)c2)nc2ccccc12`, the Potency in assay [8] is 3.98 µM (active).

Regarding `COc1ccc(-c2nc3cnc(Nc4cccc(OC)c4)nc3n(Cc3cccs3)c2=O)cc1`, the Potency entry in [4] and in assay [5] was “inactive” each time.

Consider `COc1cc(/C=C\c2ccc(OC)cc2OC)cc(OC)c1`, for which, in assay [2], the outcome was inactive.

On to `COCCn1c(=O)c(-c2cccs2)nc2cnc(N3CCOCC3)nc21`, for which the Potency result in [4] and in [5] was “inactive” in each case.

Take `COc1ccc(CNc2ncncc2-c2ccccc2C)c(OC)c1`: in assay [8], the Potency is 1.58 µM (active). Moreover, the Potency result in assay [4] and in [5] was “inactive” each time.

As to `N#CCCn1c(=O)c(-c2ccc(Cl)cc2)nc2cnc(Nc3ccccc3)nc21`, the Potency entry in assay [4] and in assay [5] was “inactive” in each case.

For the molecule `O=c1c(-c2cccs2)nc2cnc(Nc3ccccc3)nc2n1C[C@H]1CCCO1`, the Potency entry in assay [4] was “inactive”.

With `COc1ncc2nc(-c3ccc(F)cc3)c(=O)n(CCc3ccccc3)c2n1`, the Potency entry in [4] and in [5] was “inactive” each time.

Turning to `CNc1nc(-c2cccnc2)nc2ccccc12`, the activity change, negative = inhibition in [6] was 82.3% [at 2.29 µM]. Also, the figures for the Potency in assay [4] and in assay [5] were 4.47 µM (active) and 6.31 µM (active), respectively.

With `CN(C)c1ncc2nc(-c3cc(F)cc(F)c3)c(=O)n(-c3ccccc3)c2n1`, the Potency entry in [4] and in assay [5] was “inactive” throughout.
